Most compounds without a hit are left out; they make up all but 9.2% or so of the library.
HPGD block: qHTS Assay for Inhibitors of HPGD (15-Hydroxyprostaglandin Dehydrogenase). 15-hydroxyprostaglandin dehydrogenase [NAD(+)] (Homo sapiens), P15428. AID 894, 2007. 150,000 compounds, 4.3% hits. purified HPGD, NADH fluorescence kinetic, PGE2 substrate. Potency, µM, most hits filed as inhibitors
Target sequence (P15428 whole entry, looked up): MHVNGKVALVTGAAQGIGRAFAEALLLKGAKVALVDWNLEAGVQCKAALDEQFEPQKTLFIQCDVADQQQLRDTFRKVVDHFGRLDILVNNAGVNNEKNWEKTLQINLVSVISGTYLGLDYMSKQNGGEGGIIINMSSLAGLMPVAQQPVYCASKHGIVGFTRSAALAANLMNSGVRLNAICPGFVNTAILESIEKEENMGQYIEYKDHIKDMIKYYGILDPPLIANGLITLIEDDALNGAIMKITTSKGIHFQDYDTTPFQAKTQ
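NADH formation kinetics: reaction with 30 uM PGE2 and 1 mM NAD+ (final), 20 nM enzyme, Tris-HCl pH 8 with Tween 20, after 15 min compound preincubation at room temperature. Fluorescence change, last versus first of five reads.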
ALDH1A1 inh: qHTS Assay for Inhibitors of Aldehyde Dehydrogenase 1 (ALDH1A1). Aldehyde dehydrogenase 1A1 (Homo sapiens), P00352. Purified ALDH1A1, NADH fluorescence, propionaldehyde substrate. Potency, µM (highest dose often 75.3 µM), most hits filed as inhibitors. 220,000 compounds, 7.3% hits. AID 1030, 2008
Target sequence (P00352 whole entry, looked up): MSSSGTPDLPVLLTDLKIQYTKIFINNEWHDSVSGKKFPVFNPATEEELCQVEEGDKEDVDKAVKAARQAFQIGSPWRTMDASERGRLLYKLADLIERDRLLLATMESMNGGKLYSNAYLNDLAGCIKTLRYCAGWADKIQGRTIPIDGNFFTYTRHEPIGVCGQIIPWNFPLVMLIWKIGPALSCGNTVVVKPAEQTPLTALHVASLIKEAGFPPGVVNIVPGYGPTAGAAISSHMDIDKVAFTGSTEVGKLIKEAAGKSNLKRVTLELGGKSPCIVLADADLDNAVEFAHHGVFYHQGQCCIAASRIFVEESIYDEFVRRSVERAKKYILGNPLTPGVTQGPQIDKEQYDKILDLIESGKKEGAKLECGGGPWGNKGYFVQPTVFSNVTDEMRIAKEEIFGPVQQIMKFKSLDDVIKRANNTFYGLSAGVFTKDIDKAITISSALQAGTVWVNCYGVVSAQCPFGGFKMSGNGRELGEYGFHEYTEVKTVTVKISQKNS
Lamin A splicing: qHTS Assay for Modulators of Lamin A Splicing. HeLa LMNA splicing GFP/RFP minigene ratio, 48 h. Potency, µM (titrated, usually from 46.1 µM), hits mostly inhibitors. 200,000 compounds, 0.01% hits; active means well fitted inhibition curve with a large enough effect in the signal ratio, with a control signal flat, not every such curve was filed as active; inconclusive means small, poorly fitted or top-dose-only effect, or effect the other way, or a change in a side signal; the % refers to the signal ratio
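S3 HeLa cells stably expressing lamin A-EGFP splicing minigene plus DsRed2, 600 cells/well, 48 h compound exposure at 37C. Laser-scanning cytometry; analysed as GFP (500-530 nm)/RFP (575-640 nm) total intensity ratio; 0.5% DMSO vehicle.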
JMJD2E inh: qHTS Assay for Inhibitors of Human Jumonji Domain Containing 2E (JMJD2E); 230,000 compounds, 1.6% hits; JMJD2E catalytic domain, FDH-coupled NADH fluorescence (FDH is formaldehyde dehydrogenase); Potency, µM (doses to about 57.1 µM), usual class: inhibitors; further: nearly all actives have a fitted effect of over 50% in size
HTT ATP protect: qHTS Multiplex Assay to Identify Dual Action Probes in a Cell Model of Huntington: Cytoprotection (ATP); PC12 HTT-Q103 induced, cytoprotection, ATP luminescence, 40 h; Potency, µM (highest dose often 56.4 µM), hits mostly activators; 230,000 compounds, 0.14% hits; AID 1471, 2008; active means well fitted curve in the direction sought with a large enough effect; inconclusive means small, poorly fitted or top-dose-only effect, or another doubt; inactive means no such curve, though single readings can be large; an effect the other way counts as inactive or inconclusive; further: nearly all actives have a fitted effect of over 45% in size
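Readout: ATPlite luminescence (ATP level). Model: stable PC12, inducible Htt exon1 Q103-GFP. Inducer: tebufenozide, 100 nM final. Compounds: dose series. No G418 in medium.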
HTT aggregate: qHTS Multiplex Assay to Identify Dual Action Probes in a Cell Model of Huntington: Aggregate Formation (GFP). PC12 HttQ103-GFP aggregates, Acumen cytometry, 40 h. Potency, µM (highest dose often 46.1 µM), most hits filed as inhibitors. 220,000 compounds, 1.1% hits. AID 1688, 2009; active means well fitted curve in the direction sought with a large enough effect; inconclusive means small, poorly fitted or top-dose-only effect, or another doubt; inactive means no such curve, though single readings can be large; an effect the other way counts as inactive or inconclusive; further: nearly all actives have a fitted effect of over 60% in size
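Aggregates are detected as GFP objects 1–25 µm with signal 6 STDEV over background in lysates of induced PC12 cells. These carry Huntingtin exon 1 with 103 glutamines fused to GFP under an ecdysone promoter; compounds titrated.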
Of the large screens only hits and unclear results are named; the others gave an inactive call. Unless noted, the call rests on the fitted dose curve; in most records, active means well fitted inhibition curve with a large enough effect (not every such curve was filed as active); inconclusive means small, poorly fitted or top-dose-only effect, or another doubt; inactive means no such curve, though single readings can be large or run the other way.

CC1CN(Cc2c(O)ccc3c2oc(=O)c2ccccc23)CC(C)O1 (configuration not stated)	JMJD2E inh 28.2µM (no result: HPGD block, ALDH1A1 inh, Lamin A splicing)
COC(=O)c1ccc(NC(=O)C2C3C=CC(O3)C2C(=O)O)cc1 (configuration not stated)	ALDH1A1 inh 4.5µM
COc1ccc(NC(=O)Cn2nc(-c3ccccc3)c3cnc4ccc(C)cc4c32)cc1	none (no result: HPGD block, ALDH1A1 inh, JMJD2E inh, HTT ATP protect, HTT aggregate)
N#CC1=C(N)Oc2n[nH]c(-c3ccncc3)c2C1c1ccsc1 (configuration not stated)	HPGD block 22.4µM
CCOc1ccccc1NC(=O)c1cnc(N2CCOCC2)c2ccccc12	none (no result: HPGD block, ALDH1A1 inh, JMJD2E inh, HTT ATP protect, HTT aggregate)
CCCCCC(=O)NC(=S)Nc1ccc2oc(=O)ccc2c1	ALDH1A1 inh 7.1µM (no result: HPGD block)
O=c1c(Cl)c(Cl)cnn1-c1ccccc1	ALDH1A1 inh 13µM, HTT aggregate inconclusive
O=C(O)[C@H]1CCc2ccc3ccccc3c2[C@H]1c1cccc2ccccc12	none (no result: Lamin A splicing, JMJD2E inh, HTT aggregate)
CCOc1ccc(Br)cc1S(=O)(=O)Nc1ccc(Cl)c(S(=O)(=O)N(C)C)c1	ALDH1A1 inh 0.35µM, Lamin A splicing inconclusive, HTT aggregate inconclusive (no result: HPGD block)
Cc1nc(N2CCOCC2)c2nc(-c3ccccc3)n(CCN3CCOCC3)c2n1	HPGD block inconclusive, ALDH1A1 inh inconclusive, JMJD2E inh inconclusive (no result: Lamin A splicing, HTT aggregate)
COc1cccc(NC(=S)/C(=C(\[O-])c2cc(C)n(-c3ccccc3F)c2C)[n+]2ccc(N(C)C)cc2)c1	ALDH1A1 inh inconclusive, HTT aggregate 13µM (no result: HPGD block, Lamin A splicing)
O=c1c2nnn(-c3ccccc3)c2ncn1C/C=C/c1ccccc1	ALDH1A1 inh inconclusive (no result: HPGD block, Lamin A splicing)
O=C(CN1CCNCC1)NC1CCCCC1	none (no result: HPGD block, ALDH1A1 inh, Lamin A splicing, JMJD2E inh)
COc1ccc(C(O)c2nc3ccccc3s2)cc1 (configuration not stated)	none
CC(CS(=O)(=O)c1cccc2cccnc12)N1CCCCC1 (configuration not stated)	ALDH1A1 inh 20µM (no result: HPGD block)
CCCc1ccc(O)c(N=Cc2cc(Br)cc(OCC)c2O)c1	JMJD2E inh 15.8µM, HTT ATP protect inconclusive (no result: HPGD block, Lamin A splicing)
CC1CC(OC(=O)c2ccccc2O)CC(C)(C)C1 (configuration not stated)	ALDH1A1 inh inconclusive, Lamin A splicing inconclusive
COC(=O)NC(NC(=S)Nc1ccc([N+](=O)[O-])cc1)C(Cl)(Cl)Cl (configuration not stated)	HPGD block 31.6µM, ALDH1A1 inh 20µM, Lamin A splicing inconclusive, HTT ATP protect inconclusive, HTT aggregate inconclusive
COc1cc2[nH]c(=O)n(CCC(=O)N3CCN(Cc4ccc5c(c4)OCO5)CC3)c(=O)c2cc1OC	ALDH1A1 inh inconclusive, JMJD2E inh inconclusive, HTT aggregate inconclusive (no result: HPGD block)
O=C1OC(c2ccccc2)/C(=C(/O)c2ccc(Cl)cc2)C1=O (configuration not stated)	HPGD block 35µM, ALDH1A1 inh 38µM, HTT aggregate inconclusive
Cc1cnc(CNc2cc(-c3ccccc3CN(C)C)ncn2)cn1	ALDH1A1 inh inconclusive (no result: HPGD block, JMJD2E inh, HTT aggregate)
CCOc1ccc(-c2nnc(SCc3nnc(-c4ccccc4)o3)n2-c2ccccc2F)cc1	HPGD block 12.6µM, HTT aggregate inconclusive
CC(=O)NC(NC(=S)Nc1ccc(S(N)(=O)=O)cc1)C(Cl)(Cl)Cl (configuration not stated)	none (no result: HPGD block, ALDH1A1 inh, Lamin A splicing)
CC(=O)Nc1nc(C)c(C(C)(C)C)s1	none (no result: HPGD block, ALDH1A1 inh, Lamin A splicing)
CC[C@@H]1OC(=O)[C@@H](C)[C@H](O[C@@H]2C[C@@](C)(OC)[C@@H](O)[C@H](C)O2)[C@H](C)[C@H](O[C@@H]2O[C@@H](C)C[C@@H](N(C)C)[C@H]2O)[C@@](C)(O)C[C@H](C)C(=O)[C@@H](C)[C@H](O)[C@@]1(C)O	none (no result: HPGD block, ALDH1A1 inh, Lamin A splicing, JMJD2E inh, HTT aggregate)
COc1ccc(OC)c(CCNC(=O)CCCn2c(=O)c3cccn3c3ccc(F)cc32)c1	none (no result: HPGD block, ALDH1A1 inh, JMJD2E inh, HTT ATP protect, HTT aggregate)
Cc1ccccc1N/N=C/c1sc(=O)n(Cc2cccc(C(=O)O)c2)c1Cl	JMJD2E inh inconclusive (no result: HPGD block, ALDH1A1 inh, Lamin A splicing)
CN(C)S(=O)(=O)c1cc(NC(=O)CN2CCc3ccccc32)ccc1Cl	ALDH1A1 inh 1.6µM, HTT ATP protect inconclusive (no result: HPGD block, Lamin A splicing)
O=C(CSc1nncc2ccccc12)N1CCOCC1	HPGD block 28µM, ALDH1A1 inh inconclusive
COc1ccc(C(=O)NCCSCc2ccc(C)cc2)cc1	ALDH1A1 inh 2.2µM
COc1ccc(C2NC(=S)NC3=C2CCCC3=C2SCCS2)cc1 (configuration not stated)	ALDH1A1 inh inconclusive, HTT ATP protect inconclusive (no result: HPGD block)
COc1ccc(CCNc2cc(N3CCN(C(=O)c4ccccc4F)CC3)ccc2[N+](=O)[O-])cc1OC	ALDH1A1 inh 2.51µM, HTT aggregate 3.98µM
C=C(C)CSc1nnc([C@@H]2CCCN2)o1	none (no result: HPGD block, ALDH1A1 inh, Lamin A splicing)
COCc1cc(=O)[nH]c(SCCS(=O)(=O)c2ccc(C)cc2)n1	ALDH1A1 inh 0.794µM (no result: HPGD block, Lamin A splicing)
O=C(NC(=S)NCc1ccccc1)c1ccccc1[N+](=O)[O-]	none (no result: HPGD block)
Cc1cc(C)n2nc(SCc3nnc(SCCCCl)o3)nc2n1	none
COc1cccc(/C=N/NC(=O)c2ccc3nc[nH]c3c2)c1O	JMJD2E inh 10µM (no result: HPGD block, ALDH1A1 inh, Lamin A splicing)
C=CCN1C(=O)C(CC(=O)Nc2ccc(OC)cc2)SC1=Nc1ccc(S(N)(=O)=O)cc1 (configuration not stated)	ALDH1A1 inh 7.9µM (no result: HPGD block, Lamin A splicing)
O=C(CCCn1c(=S)[nH]c2ccccc2c1=O)NC1CCCCC1	HPGD block 20µM
CC(C)CC(C(=O)NCc1ccc(F)cc1)N1Cc2ccccc2C1=O (configuration not stated)	none (no result: HPGD block, ALDH1A1 inh, JMJD2E inh, HTT ATP protect, HTT aggregate)
OC1(c2ccc(F)cc2)CCN(Cc2nnnn2Cc2cccs2)CC1	ALDH1A1 inh 4.5µM
CC(=O)c1cccc(N(C(=O)Cn2nnc3ccccc32)C(C(=O)NCC2CCCO2)c2ccc(N3CCOCC3)cc2)c1 (configuration not stated)	none (no result: HPGD block)
CC(=O)Nc1ccc(OC(=O)c2ccccc2O)cc1	HPGD block inconclusive (no result: Lamin A splicing)
COc1ccccc1-c1cc(C(F)(F)F)nc(S(=O)(=O)CCCC(=O)O)n1	HPGD block inconclusive, Lamin A splicing inconclusive
CCn1c(C)nc2cc(C(=O)N/N=C/c3cccc(OC)c3O)ccc21	HTT aggregate 2µM (no result: HPGD block, Lamin A splicing)
CC(=O)N1CCN(C(=S)c2ccc([N+](=O)[O-])cc2)CC1	HPGD block 31.6µM, ALDH1A1 inh 22.4µM
O=C(CCCCl)NC(=S)Nc1ccc(N2CCOCC2)cc1	none (no result: HPGD block, ALDH1A1 inh, Lamin A splicing)
CCOC(=O)c1c(S(=O)(=O)NCC(=O)NCc2cccc(C)c2)c(C)n(C)c1C	none (no result: HPGD block, ALDH1A1 inh, JMJD2E inh, HTT ATP protect, HTT aggregate)
COc1ccc(C)cc1NC(=O)C(Cc1ccccc1)NS(=O)(=O)c1cccs1 (configuration not stated)	none (no result: HPGD block, ALDH1A1 inh, JMJD2E inh, HTT ATP protect, HTT aggregate)
CCCC(=O)Nc1cc(C(F)(F)F)ccc1N1CCOCC1	ALDH1A1 inh 3.16µM (no result: HPGD block)
Cc1ccc(C2C3CSCC=C3C(C#N)=C(N)C2(C#N)C#N)cc1 (configuration not stated)	ALDH1A1 inh 8.9µM, JMJD2E inh inconclusive, HTT aggregate inconclusive

Screens from PubChem BioAssay.
